Bioassay records as filed in PubChem.
uPA surface inh: inhibitors of cell surface uPA generation; Potency, µM (doses to about 38.3 µM), inactives show at the highest dose activity change, negative = inhibition, usual class: inhibitors; 330,000 tested, 0.31% active; cell surface uPA generation assay, qHTS; active = well fitted inhibition curve with a large enough effect; inconclusive = small, poorly fitted or top-dose-only effect; inactive = no such curve, though single readings can be large or run the other way; tested in mouse RAW 264.7 cells; also: potency is read from the fitted curve at half-maximal effect; nearly all actives have a fitted effect of over 55% in size
DT40 TDP1 CPT: growth inhibition of DT40 Tdp1-/-;hTDP1 cells with camptothecin (screen for TDP1 inhibitors) | chicken DT40 Tdp1-/-;hTDP1 cells + 20 nM CPT, ATP luminescence, 48 h | Potency, µM (doses to about 46.2 µM), for inactives: at the highest dose activity change, negative = growth inhibition, actives largely listed as inhibitors | 420,000 tested, 12% active; also: potency is read from the fitted curve at half-maximal effect; nearly all actives have a fitted effect of over 55% in size
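Chicken DT40 Tdp1-/- cells stably complemented with human TDP1 were seeded at 400 cells/well in medium containing 20 nM camptothecin, exposed to pin-transferred compounds, and grown at 37 °C for at least 48 hr. Viability was read as ATP luminescence.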
HT1080 IDH1KD tx: kills HT-1080 cells with IDH1 knockdown; HT-1080 IDH1 knockdown viability, ATP luminescence, 48 h; Potency, µM (titrated, usually from 46.1 µM), without a hit: top-dose activity, negative = toxicity, actives largely listed as cytotoxic; 360,000 tested, 2% active; AID 686971;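 also: potency is read from the fitted curve at half-maximal effect; 0% = DMSO wells and -100% = cell-free medium wells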
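Viability of IDH1-knockdown HT-1080 fibrosarcoma cells was assessed by CellTiter-Glo after 48 h at 37 °C with titrated compound; concentration-effect curves were classified by fit quality and response size.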
HT1080-NT tox: kills 2HG-producing HT-1080-NT fibrosarcoma cells; AID 686970; HT-1080-NT fibrosarcoma viability, CellTiter-Glo ATP luminescence, 48 h; 360,000 tested, 1.6% active; Potency, µM (doses to about 46.1 µM), for inactives: top-dose activity, negative = less viability, most hits filed as cytotoxic;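 also: NT is the 2HG producing partner of a matched IDH1 knockdown line; potency is read from the fitted curve at half-maximal effect; 0% = DMSO-treated cells and -100% = media-only wells without cells; nearly all actives have a fitted effect of over 55% in size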
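HT-1080-NT fibrosarcoma cells (2HG-overproducing), 750 cells/well in RPMI with 5% FBS, dosed after 2 h and incubated 48 h at 37C. CellTiter-Glo luminescence normalized to DMSO and no-cell wells; concentration-response curves fitted and classed.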
DT40 TDP1 no CPT: qHTS for Inhibitors of human tyrosyl-DNA phosphodiesterase 1 (TDP1): qHTS in cells in absence of CPT. 420,000 tested, 15% active. DT40 Tdp1-/- hTDP1 cells, no CPT, ATP luminescence, 48 h. Potency, µM (titrated, usually from 46.2 µM), without a hit: at the top dose activity change, negative = growth inhibition, usual class: inhibitors. AID 686978, 2013; also: potency is read from the fitted curve at half-maximal effect; nearly all actives have a fitted effect of over 55% in size
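Cells were dispensed at 400 per well, compounds added by pin tool, plates incubated ≥48 hr at 37 °C, then CellTiter-Glo added for 30 min at room temperature before luminescence reading. Line: DT40 Tdp1-/- complemented with hTDP1; camptothecin omitted.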
IL1B secr inh: inhibitors of inflammasome signaling (IL-1 beta secretion). THP-1 LPS/ATP IL-1B secretion, AlphaLISA, 16 h; hits give low values. activity change, % at 57.5 µM. 360,000 tested, 4.7% active; in the data active = activity change below about -50%; inconclusive = mostly about -30% to -49%
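Secreted IL-1B measured by AlphaLISA bead assay after 16 h compound exposure of THP-1 cells; compounds (final up to 57.5 uM) added 1 h before LPS (250 ng/mL) and ATP (1.25 mM) stimulation; lower signal means less secretion.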
An asterisk follows results filed as active; ? = inconclusive; nt = not tested or not shown; ! = repeats disagree. A selection: hits, their analogues and other compounds. The true share with any hit is near 19%. Unless noted, calls follow the shape of the dose curve; as a rule, active = well fitted curve in the direction sought with a large enough effect; inconclusive = small, poorly fitted or top-dose-only effect, or another doubt; inactive = no such curve, though single readings can be large; an effect the other way counts as inactive or inconclusive. Unless noted, % is scaled to controls: 0 for no effect and ±100 for the full control effect.

SMILES | uPA surface inh | DT40 TDP1 CPT | HT1080 IDH1KD tx | HT1080-NT tox | DT40 TDP1 no CPT | IL1B secr inh
COc1cc(OC)cc(C(=O)N[C@H](C(=O)NCc2ccc(F)cc2)C(C)C)c1 | 0.1% | -4.8% | -1.2% | -8.9% | ? | 52.5
CC1Nc2ncnc(N3CCc4ccccc4C3)c2N(Cc2ccc(Cl)cc2)C1=O (stereo not drawn) | -11.1% | ? | -27.9% | -16.7% | ? | ?
CCOc1ccc(NC(=O)CC2C(=O)N(c3ccc(C)cc3)C(=O)N2Cc2ccc(OC)cc2)cc1 (stereo not drawn) | nt | ? | nt | nt | 23.1µM* | nt
Cc1ccc(CNC(=O)CSC2=Nc3ccccc3N=C(c3ccc(F)cc3)C2)cc1 | nt | -11.3% | nt | nt | 6.1% | nt
COc1ccc(/C=N/Nc2ccccn2)cc1O | 0.8% | 1.2% | -15.7% | -11.8% | -6.4% | -8.9
CCCCN(C(=O)COC(=O)COc1c(C)cc(C)cc1C)c1c(N)n(CCC)c(=O)[nH]c1=O | 3.2% | 7.7% | 1.1% | 1.7% | -1.0% | 53.1
CCN(CC)S(=O)(=O)c1ccc(C(O)=C(C#N)c2nc3ccccc3n2C)cc1 | -1.7% | 16.4µM* | -5.5% | -16.3% | 13µM* | -72.2*
O=C(NCc1ccco1)c1cccc2c1C(=O)c1ccc(N3CCC(N4CCCCC4)CC3)cc1S2(=O)=O | nt | 19.5% | 0.7% | 4.5% | -5.7% | -22.4
COCCn1c(C)cc(O)c(C(c2ccc(F)cc2)N2CCN(c3ccccc3)CC2)c1=O (stereo not drawn) | nt | -7.1% | nt | nt | 4.5% | nt
CCOC(=O)N1CCN(C(=O)CSCC(=O)Nc2nc(-c3ccc(OC)cc3)cs2)CC1 | nt | ? | -21.2% | -19.2% | 20.6µM* | -13.5
CCN(CC(=O)Nc1c(F)cccc1F)C(=O)c1cc2ccccc2oc1=O | 2.0% | -2.3% | 6.3% | 31.5% | 2.6% | -2.7
Cc1ccc([C@H]2N[C@]3(CCCN(Cc4ccc(Br)cc4)C3=O)[C@H]3C(=O)N(C)C(=O)[C@@H]23)cc1 | nt | 3.3% | 3.7% | -12.1% | 13µM* | 14.4
COC(=O)c1ccc(NC(=O)CC2C(=O)N(c3cccc(OC)c3)C(=O)N2Cc2cccc(OC)c2)cc1 (stereo not drawn) | nt | ? | nt | nt | 14.6µM* | nt
COc1ccc(NC(C)C(=O)N/N=C/c2ccc([N+](=O)[O-])s2)cc1 (stereo not drawn) | -12.2% | 16.4µM* | -3.6% | -21.2% | 23.1µM* | -8.6
CCCN1C=CC(=C2C(=O)c3ccccc3C2=O)C=C1 | nt | 8.2µM* | 11.2µM* | 5.62µM* | 5.17µM* | ?
Cc1ccc(C(=O)N2CCN(c3ccc(F)cc3)CC2)cc1NC(=O)c1nsc2ccccc12 | nt | 16.4µM* | nt | nt | 20.6µM* | nt
COc1cccc(NC(=O)C2CCCN(c3ncnc4onc(-c5ccc(F)cc5)c34)C2)c1 (stereo not drawn) | nt | ? | nt | nt | 16.4µM* | nt
O=C(NCc1cccnc1)c1ccc2sc([C@H]3C[C@H](O)[C@@H](CO)O3)nc2c1 | nt | -9.7% | 0.0% | 1.5% | 3.1% | 8.2
CC(C)NC(=O)N1CCC2(CC1)CCN(C(=O)c1csnn1)CC2 | nt | 21.3% | nt | nt | -3.8% | nt
Cc1ccc(C)c(Sc2ccc(S(=O)(=O)Nc3ccc(C(=O)O)cc3)cc2)c1 | 2.9% | -4.3% | 0.8% | 7.2% | 2.7% | 40.9
CCOc1ccc(-c2nc(C#N)c(NCCCOC)o2)cc1 | nt | 8.2µM* | nt | nt | 6.51µM* | nt
Cc1[nH]n(-c2ccccc2)c(=O)c1C(C[N+](=O)[O-])c1ccc(F)cc1 (stereo not drawn) | -9.9% | 7.31µM* | 7.5% | -0.4% | 11.6µM* | -12.1
Cc1ccc(C(=O)CN2CCN(c3ccccn3)CC2)c(C)c1 | -4.4% | 0.4% | 27.6% | 24.3% | 10.5% | -10.4
CCOc1ccccc1NC(=O)C1CCCN(c2ncnc3onc(-c4ccc(F)cc4)c23)C1 (stereo not drawn) | nt | 20.6µM* | nt | nt | 23.1µM* | nt
O=C(O)c1ccc(S(=O)(=O)/N=C2\C=C(Nc3ccccc3F)C(=O)c3ccccc32)cc1 | -17.1% | -96.8% | 8.2µM* | ? | -85.7% | -96.9*
SMILES | uPA surface inh | DT40 TDP1 CPT | HT1080 IDH1KD tx | HT1080-NT tox | DT40 TDP1 no CPT | IL1B secr inh
Cc1oc(-c2cccc3ccccc23)nc1CN1CCN(c2ncnc3ccccc23)CC1 | 4.4% | 16.4µM* | ? | ? | 11.6µM* | 0.0
Nc1c(C(=O)NCCN2CCOCC2)c2nc3ccccc3nc2n1-c1ccccc1 | -5.8% | ? | -0.5% | -1.8% | 16.4µM* | -52.4*
COc1ccccc1NC(=O)C1=C(C)Nc2nc(SCc3ccccc3F)nn2C1c1cccnc1 (stereo not drawn) | nt | 14.6µM* | nt | nt | 10.3µM* | nt
CC(C)OC(=O)CN1C(=O)S/C(=C/c2ccc(N3CCCCC3)o2)C1=O | -5.5% | 16.4µM* | 11.2µM* | ? | 20µM* | -103.5*
C[C@@H]1CN([C@@H](C)CO)S(=O)(=O)c2ccc(C#CC3CCCCC3)cc2O[C@@H]1CN(C)Cc1cccnc1 | nt | 14.6µM* | ? | ? | 5.17µM* | -66.3*
O=C(NCCN1CCN(c2cccc(Cl)c2)CC1)Nc1ccccc1 | 3.4% | ? | -9.1% | -5.8% | 14.6µM* | -16.9
COCCNC(=O)C1CCCN(C(=O)c2ccc3ccccc3n2)CC1 (stereo not drawn) | nt | -7.2% | 4.1% | 16.0% | -2.8% | 13.0
Cc1cc2cc(CN(Cc3ccc4c(c3)OCO4)Cc3nnnn3C3CCCC3)c(=O)[nH]c2cc1C | 2.4% | 16.4µM* | -0.6% | 5.3% | 13µM* | -5.8
Cc1ccc2[nH]c(CSc3nnc(NC(=O)COc4ccccc4)s3)cc(=O)c2c1 | nt | -22.7% | nt | nt | -9.7% | nt
O=C(CSc1ncnc2c1cnn2-c1ccc(F)cc1)NCC1CCCO1 (stereo not drawn) | -12.6% | ? | -5.9% | -4.0% | ? | -17.0
Cc1ccc([C@H]2N[C@]3(CCCN(Cc4ccc(F)cc4)C3=O)[C@H]3C(=O)N(C)C(=O)[C@@H]23)cc1 | nt | ? | -5.7% | -5.3% | 13µM* | -24.7
Clc1ccc(/C=N/Nc2ccccn2)cc1 | -0.3% | -17.8% | 9.4% | 12.4% | -22.6% | 1.5
COc1ccc(-c2nn3c(=O)cc(CN4CCN(C(=O)c5ccc(C(C)(C)C)cc5)CC4)nc3s2)cc1 | nt | 3.26µM* | nt | nt | 2.91µM* | nt
CCN1C(=O)[C@H]2[C@@H](c3ccc(C)cc3)N[C@]3(CCCN(Cc4ccc(C)cc4)C3=O)[C@H]2C1=O | nt | ? | ? | ? | 3.0% | ?
NC(=S)N/N=C/c1ccc(-c2cc(Cl)ccc2Cl)o1 | -0.3% | 2.59µM* | ? | 3.16µM* | 3.26µM* | 52.0
CN1C(=O)[C@H]2[C@@H](c3ccccc3)N[C@]3(CCCN(Cc4ccc(F)cc4)C3=O)[C@H]2C1=O | nt | -4.0% | -1.2% | -4.8% | -23.3% | ?
Cc1ccc(/C=C/C(=O)N2CCN(Cc3ccccc3)CC2)o1 | -6.2% | ? | -0.3% | 1.4% | ? | -26.2
O=C(COC(=O)CCc1ccccc1)Nc1cc([N+](=O)[O-])ccc1F | 4.4% | -3.1% | -9.3% | -10.0% | 10.5% | 1.6
